Measured values: PubChem BioAssay (EPA / NIEHS)
Values joined by “and” are separate entries in the source; they are usually repeats but may differ in a detail not shown here. Identical values can stand only once. Results filed as inconclusive are left out. Active and inactive are the calls of the source. How the source made its calls: active means hit-call score of the fitted dose curve at least 0.9, where 1 is the maximum; inconclusive means response in the unintended direction; inactive means score below 0.9.

How the values were obtained:
[1] = molecular target: human Raf-1 Proto-Oncogene, serine/threonine Kinase (RAF1), RAF1 (gene 5894) (UniProt P04049); test: NVS_ENZ_hRAF1: NovaScreen (NVS) Enzymatic Assay for human Raf-1 Proto-Oncogene, serine/threonine Kinase (RAF1) (AID 2283216)
How it was run: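 Cell-free recombinant kinase with specific fluorescent substrate, product separated by electrophoretic mobility shift; read 1 h after dosing. Primary screen at 25 uM in duplicate; hits then run in concentration-response up to 50 uM, fitted as loss of signal versus DMSO.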

[2] = molecular target: human Sirtuin 2 (SIRT2), SIRT2 (gene 22933) (UniProt Q8IXJ6); test: NVS_ENZ_hSIRT2: NovaScreen (NVS) Enzymatic Assay for human Sirtuin 2 (SIRT2) (AID 2283217)
How it was run: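 Cell-free recombinant human SIRT2, fluorescent substrate with product separated by electrophoretic mobility shift, 1 hr. Screened in duplicate at 25 uM; hits rerun singly in concentration-response up to 50 uM, relative to DMSO.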

[3] = molecular target: human Rho Associated Coiled-coil Containing Protein Kinase 1 (ROCK1), ROCK1 (gene 6093) (UniProt Q13464); test: NVS_ENZ_hROCK1: NovaScreen (NVS) Enzymatic Assay for human Rho Associated Coiled-coil Containing Protein Kinase 1 (ROCK1) (AID 2283214)
How it was run: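 Cell-free recombinant human ROCK1 activity assay; fluorescent substrate and product separated by electrophoretic mobility shift, read 1 h after dosing. Screened in duplicate at 25 uM; loss of signal versus DMSO baseline scored as inhibition.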

[4] = molecular target: human Protein Tyrosine Phosphatase Receptor Type M (PTPRM), PTPRM (gene 5797) (UniProt P28827); test: NVS_ENZ_hPTPRM: NovaScreen (NVS) Enzymatic Assay for human Protein Tyrosine Phosphatase Receptor Type M (PTPRM) (AID 2283215)
How it was run: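 Cell-free recombinant PTPRM with fluorogenic substrate; product separated from substrate by electrophoretic mobility shift and read by fluorescence, 1.33 h after dosing. Primary screen single concentration (25 uM) in duplicate; actives retested in concentration series; loss of signal versus DMSO.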

[5] = molecular target: human Sirtuin 1 (SIRT1), SIRT1 (gene 23411) (UniProt Q96EB6); test: NVS_ENZ_hSIRT1: NovaScreen (NVS) Enzymatic Assay for human Sirtuin 1 (SIRT1) (AID 2283219)
Experimental: NVS_ENZ_hSIRT1 is a biochemical, single-readout assay that uses extracted gene-proteins in a cell-free assay. Measurements were taken 1 hour after chemical dosing in a 384-well plate.NVS_ENZ_hSIRT1 is one of one assay component(s) measured or calculated from the NVS_ENZ_hSIRT1 assay. It is designed to make measurements of enzyme activity, a form of enzyme reporter, as detected with fluorescence intensity signals by Fluorescence and electrophoretic mobility shift technology.Data from the assay component NVS_ENZ_hSIRT1 was analyzed into 1 assay endpoint. This assay endpoint, NVS_ENZ_hSIRT1, was analyzed in the positive analysis fitting direction relative to DMSO as the negative control and baseline of activity. Using a type of enzyme reporter, loss-of-signal activity can be used to understand changes in the enzymatic activity as they relate to the gene SIRT1. Furthermore, this assay endpoint can be referred to as a primary readout, because this assay has produced multiple assay endpoints where this one serves a enzymatic activity function. To generalize the intended target to other relatable targets, this assay endpoint is annotated to the hydrolase intended target family, where the subfamily is protein deacetylase.
Binding assays used specific radioligands (tritiated, iodinated) with non-radioactive competitive displacement ligands in agonist or antagonist protocols (as indicated) and various reference compounds and inhibitors to titrate specific binding to receptors and transporters. Most enzyme assays (CYPs, kinases, phosphatases, proteases, HDACs) used recombinant protein and specific substrates (fluorescence mostly, some colorimetric and radioactive) and inhibitors, followed by a biochemical separation of substrate and product. All assays for the biochemical HTS were initially run in duplicate at a single concentration (10 uM for CYP450 assays and 25 uM for all others). […]

[6] = molecular target: human Tyrosine Protein Kinase Receptor Tie-2 (Tie2), TEK (gene 7010) (UniProt Q02763); test: NVS_ENZ_hTie2: NovaScreen (NVS) Enzymatic Assay for human Tyrosine Protein Kinase Receptor Tie-2 (Tie2) (AID 2283225)
How it was run: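 Recombinant human Tie2 kinase activity was read cell-free by fluorescence with electrophoretic mobility shift, 1 hour after dosing. The screen used 25 uM in duplicate, then concentration-response up to 50 uM. Signal loss was scored against DMSO.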

[7] = molecular target: human Sirtuin 3 (SIRT3), SIRT3 (gene 23410) (UniProt Q9NTG7); test: NVS_ENZ_hSIRT3: NovaScreen (NVS) Enzymatic Assay for human Sirtuin 3 (SIRT3) (AID 2283222)
How it was run: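 Cell-free enzyme assay with recombinant protein and fluorescent substrate, product separated by electrophoretic mobility shift; read 1 hour after dosing. Screened in duplicate at 25 uM, then singleton concentration-response up to 50 uM; loss of signal versus DMSO.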

[8] = molecular target: human SRC Proto-Oncogene, Non-receptor Tyrosine Kinase (SRC), SRC (gene 6714) (UniProt P12931); test: NVS_ENZ_hSRC: NovaScreen (NVS) Enzymatic Assay for human SRC Proto-Oncogene, Non-receptor Tyrosine Kinase (SRC) (AID 2283223)
How it was run: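 Cell-free kinase activity assay with fluorescent substrate, product separated by electrophoretic mobility shift, read 1 h after dosing. Duplicate single point at 25 uM, then concentration-response up to 50 uM; loss of signal versus DMSO.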

[9] = molecular target: human Tropomyosin Receptor Kinase A (TRKA), NTRK1 (gene 4914) (UniProt P04629); test: NVS_ENZ_hTrkA: NovaScreen (NVS) Enzymatic Assay for human Tropomyosin Receptor Kinase A (TRKA) (AID 2283224)
How it was run: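 Recombinant human TrkA activity read after 1 h by fluorescence with electrophoretic mobility shift separating substrate and product. Primary screen in duplicate at 25 uM; actives were rerun in concentration-response up to 50 uM. Loss of signal versus DMSO.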

Sequence of human Tyrosine Protein Kinase Receptor Tie-2 (Tie2), TEK (gene 7010) (Q02763 whole entry, looked up): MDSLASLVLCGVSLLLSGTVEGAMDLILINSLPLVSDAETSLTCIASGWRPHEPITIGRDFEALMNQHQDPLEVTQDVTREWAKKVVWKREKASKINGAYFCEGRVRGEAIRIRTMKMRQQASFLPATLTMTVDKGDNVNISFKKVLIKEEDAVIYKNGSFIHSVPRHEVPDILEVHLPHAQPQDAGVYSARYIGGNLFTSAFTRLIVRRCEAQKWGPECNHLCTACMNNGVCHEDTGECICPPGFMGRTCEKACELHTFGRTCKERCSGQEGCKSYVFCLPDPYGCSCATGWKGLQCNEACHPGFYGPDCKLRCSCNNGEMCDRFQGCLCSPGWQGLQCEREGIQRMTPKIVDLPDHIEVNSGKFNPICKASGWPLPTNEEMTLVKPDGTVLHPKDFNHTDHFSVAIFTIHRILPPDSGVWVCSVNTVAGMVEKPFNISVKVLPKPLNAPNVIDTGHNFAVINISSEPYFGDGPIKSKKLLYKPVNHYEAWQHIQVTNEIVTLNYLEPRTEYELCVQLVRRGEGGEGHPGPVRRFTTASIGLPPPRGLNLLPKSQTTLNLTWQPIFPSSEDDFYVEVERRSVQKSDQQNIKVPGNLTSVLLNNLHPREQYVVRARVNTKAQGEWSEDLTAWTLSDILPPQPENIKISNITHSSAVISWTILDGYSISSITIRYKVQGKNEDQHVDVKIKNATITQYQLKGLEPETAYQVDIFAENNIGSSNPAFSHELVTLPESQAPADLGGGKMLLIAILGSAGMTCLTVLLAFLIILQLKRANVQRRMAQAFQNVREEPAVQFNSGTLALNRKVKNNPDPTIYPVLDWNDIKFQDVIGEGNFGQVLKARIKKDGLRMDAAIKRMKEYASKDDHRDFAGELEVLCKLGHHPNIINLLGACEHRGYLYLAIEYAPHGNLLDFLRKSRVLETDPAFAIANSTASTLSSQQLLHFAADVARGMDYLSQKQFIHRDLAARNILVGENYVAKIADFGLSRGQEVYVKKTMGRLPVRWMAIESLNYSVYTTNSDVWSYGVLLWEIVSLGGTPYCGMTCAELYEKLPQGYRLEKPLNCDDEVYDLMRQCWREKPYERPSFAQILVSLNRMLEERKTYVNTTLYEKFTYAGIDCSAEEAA
Sequence of human Sirtuin 3 (SIRT3), SIRT3 (gene 23410) (Q9NTG7 whole entry, looked up): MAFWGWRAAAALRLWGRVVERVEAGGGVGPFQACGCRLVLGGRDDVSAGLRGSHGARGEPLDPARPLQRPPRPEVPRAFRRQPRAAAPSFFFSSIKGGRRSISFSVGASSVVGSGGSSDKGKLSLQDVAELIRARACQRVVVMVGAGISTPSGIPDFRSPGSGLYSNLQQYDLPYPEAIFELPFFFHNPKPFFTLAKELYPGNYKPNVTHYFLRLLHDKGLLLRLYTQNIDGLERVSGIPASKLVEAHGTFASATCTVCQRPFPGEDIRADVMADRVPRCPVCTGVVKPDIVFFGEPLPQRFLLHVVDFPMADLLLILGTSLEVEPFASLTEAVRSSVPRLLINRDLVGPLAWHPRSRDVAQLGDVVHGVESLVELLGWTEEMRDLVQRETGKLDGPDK
Sequence of human Rho Associated Coiled-coil Containing Protein Kinase 1 (ROCK1), ROCK1 (gene 6093) (Q13464 whole entry, looked up): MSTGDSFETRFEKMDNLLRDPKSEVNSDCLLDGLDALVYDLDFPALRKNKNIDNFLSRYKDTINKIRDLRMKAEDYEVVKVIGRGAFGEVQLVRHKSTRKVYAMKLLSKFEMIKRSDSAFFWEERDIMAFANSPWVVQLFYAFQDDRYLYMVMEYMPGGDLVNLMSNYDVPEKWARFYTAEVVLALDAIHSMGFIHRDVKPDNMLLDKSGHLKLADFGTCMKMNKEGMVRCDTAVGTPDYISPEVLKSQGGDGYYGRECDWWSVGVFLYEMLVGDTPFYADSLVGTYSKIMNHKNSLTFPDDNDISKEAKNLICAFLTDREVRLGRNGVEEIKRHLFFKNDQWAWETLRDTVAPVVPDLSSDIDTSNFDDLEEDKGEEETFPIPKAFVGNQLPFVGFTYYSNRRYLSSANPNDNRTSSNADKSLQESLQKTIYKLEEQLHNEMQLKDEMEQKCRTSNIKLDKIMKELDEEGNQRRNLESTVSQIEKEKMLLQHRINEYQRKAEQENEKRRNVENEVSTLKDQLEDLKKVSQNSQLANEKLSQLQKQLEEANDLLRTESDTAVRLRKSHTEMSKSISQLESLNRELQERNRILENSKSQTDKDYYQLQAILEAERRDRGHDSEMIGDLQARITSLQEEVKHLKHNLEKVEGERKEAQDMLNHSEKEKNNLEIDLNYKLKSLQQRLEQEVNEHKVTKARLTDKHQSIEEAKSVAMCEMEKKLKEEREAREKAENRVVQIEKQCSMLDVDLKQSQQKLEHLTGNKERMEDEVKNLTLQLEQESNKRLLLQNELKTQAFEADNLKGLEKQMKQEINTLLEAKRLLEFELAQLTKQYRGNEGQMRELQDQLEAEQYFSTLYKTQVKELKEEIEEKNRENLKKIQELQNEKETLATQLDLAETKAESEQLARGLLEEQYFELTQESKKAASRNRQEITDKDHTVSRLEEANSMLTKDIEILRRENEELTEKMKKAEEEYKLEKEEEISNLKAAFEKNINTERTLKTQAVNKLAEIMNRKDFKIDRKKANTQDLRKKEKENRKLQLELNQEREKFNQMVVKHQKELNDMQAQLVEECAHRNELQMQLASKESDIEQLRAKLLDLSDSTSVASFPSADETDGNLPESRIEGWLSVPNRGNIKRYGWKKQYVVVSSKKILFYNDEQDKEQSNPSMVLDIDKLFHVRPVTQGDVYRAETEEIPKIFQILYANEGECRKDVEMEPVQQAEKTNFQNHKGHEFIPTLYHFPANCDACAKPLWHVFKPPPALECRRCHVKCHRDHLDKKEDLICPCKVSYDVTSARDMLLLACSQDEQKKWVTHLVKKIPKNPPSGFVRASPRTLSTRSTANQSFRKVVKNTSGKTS
Sequence of human Raf-1 Proto-Oncogene, serine/threonine Kinase (RAF1), RAF1 (gene 5894) (P04049 whole entry, looked up): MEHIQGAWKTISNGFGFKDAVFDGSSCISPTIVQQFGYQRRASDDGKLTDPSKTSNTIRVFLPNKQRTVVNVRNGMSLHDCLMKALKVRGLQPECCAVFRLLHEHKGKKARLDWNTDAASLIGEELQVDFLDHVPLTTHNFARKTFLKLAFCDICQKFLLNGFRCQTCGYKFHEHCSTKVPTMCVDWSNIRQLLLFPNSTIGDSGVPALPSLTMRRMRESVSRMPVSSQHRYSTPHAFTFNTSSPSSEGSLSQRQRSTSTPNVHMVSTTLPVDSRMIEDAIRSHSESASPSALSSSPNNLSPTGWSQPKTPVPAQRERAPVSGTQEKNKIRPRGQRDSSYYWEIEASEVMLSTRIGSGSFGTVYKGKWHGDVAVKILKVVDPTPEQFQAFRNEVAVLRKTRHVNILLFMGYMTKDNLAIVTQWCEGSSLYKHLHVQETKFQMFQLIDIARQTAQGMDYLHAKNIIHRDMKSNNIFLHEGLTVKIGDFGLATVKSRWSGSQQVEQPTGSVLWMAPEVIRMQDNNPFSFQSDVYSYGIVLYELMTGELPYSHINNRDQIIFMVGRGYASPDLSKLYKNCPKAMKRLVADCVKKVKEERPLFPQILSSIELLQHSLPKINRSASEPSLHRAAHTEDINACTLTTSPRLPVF
Sequence of human Protein Tyrosine Phosphatase Receptor Type M (PTPRM), PTPRM (gene 5797) (P28827 whole entry, looked up): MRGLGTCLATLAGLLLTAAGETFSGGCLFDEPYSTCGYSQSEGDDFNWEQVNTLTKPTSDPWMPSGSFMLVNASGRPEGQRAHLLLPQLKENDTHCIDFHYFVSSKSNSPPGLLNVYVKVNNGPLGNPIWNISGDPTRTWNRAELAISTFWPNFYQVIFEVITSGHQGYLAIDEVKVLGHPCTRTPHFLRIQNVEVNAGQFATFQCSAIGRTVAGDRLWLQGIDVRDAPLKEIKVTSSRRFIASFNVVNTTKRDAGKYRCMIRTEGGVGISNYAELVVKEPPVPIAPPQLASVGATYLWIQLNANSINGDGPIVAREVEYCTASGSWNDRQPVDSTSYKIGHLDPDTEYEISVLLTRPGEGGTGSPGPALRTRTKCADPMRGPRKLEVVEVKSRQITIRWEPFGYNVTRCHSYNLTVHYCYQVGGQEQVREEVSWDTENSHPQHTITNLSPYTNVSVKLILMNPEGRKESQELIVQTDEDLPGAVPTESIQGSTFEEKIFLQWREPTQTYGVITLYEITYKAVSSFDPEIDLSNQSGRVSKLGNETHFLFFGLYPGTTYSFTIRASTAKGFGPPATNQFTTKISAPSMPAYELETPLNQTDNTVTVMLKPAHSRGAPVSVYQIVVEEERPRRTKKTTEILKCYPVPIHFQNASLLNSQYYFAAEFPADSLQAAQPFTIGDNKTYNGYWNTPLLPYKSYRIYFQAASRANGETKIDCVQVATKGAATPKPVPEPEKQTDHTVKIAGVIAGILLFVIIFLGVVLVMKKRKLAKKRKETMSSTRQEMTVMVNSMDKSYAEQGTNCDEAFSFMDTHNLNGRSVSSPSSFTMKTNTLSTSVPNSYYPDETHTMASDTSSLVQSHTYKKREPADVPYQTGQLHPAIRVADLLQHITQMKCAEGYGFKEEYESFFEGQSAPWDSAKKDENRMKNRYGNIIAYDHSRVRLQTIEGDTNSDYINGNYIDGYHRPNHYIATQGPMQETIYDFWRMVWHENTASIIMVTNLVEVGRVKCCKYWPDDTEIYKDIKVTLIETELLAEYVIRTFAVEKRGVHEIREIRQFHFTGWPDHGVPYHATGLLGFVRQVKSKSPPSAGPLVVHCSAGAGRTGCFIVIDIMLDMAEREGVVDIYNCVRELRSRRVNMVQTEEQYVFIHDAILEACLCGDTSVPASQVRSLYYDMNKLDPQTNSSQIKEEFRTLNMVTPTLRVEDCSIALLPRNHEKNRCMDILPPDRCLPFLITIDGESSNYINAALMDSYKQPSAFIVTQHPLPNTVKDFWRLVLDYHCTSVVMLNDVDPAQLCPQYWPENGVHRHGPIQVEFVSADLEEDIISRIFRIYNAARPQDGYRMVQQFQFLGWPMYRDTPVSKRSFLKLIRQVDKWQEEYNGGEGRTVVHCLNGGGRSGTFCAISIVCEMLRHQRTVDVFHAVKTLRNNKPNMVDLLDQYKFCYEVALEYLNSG

CCCOc1nn(C(=O)NS(=O)(=O)c2ccccc2C(=O)OC)c(=O)n1C
outcome [1]: inactive

O=C(O)c1cc(Oc2ccc(C(F)(F)F)cc2Cl)ccc1[N+](=O)[O-]
outcome [2]: inactive

CC1(C(=O)Nc2ccc(O)c(Cl)c2Cl)CCCCC1
outcome [3]: inactive
outcome [4]: inactive

COP(=O)(OC)OC(Br)C(Cl)(Cl)Br (centres undefined)
outcome [4]: inactive
AC50 [5]: 15.8 µM (active)

CN(C)NC(=O)CCC(=O)O
outcome [1]: inactive

C=C(C)[C@H]1Cc2c(ccc3c2O[C@@H]2COc4cc(OC)c(OC)cc4[C@@H]2C3=O)O1
outcome [6]: inactive

Nc1c(Cl)cc([N+](=O)[O-])cc1Cl
outcome [4]: inactive

N#CSCSC#N
outcome [4]: inactive
AC50 [5]: 11.3 µM (active)
outcome [7]: inactive

CCCCOC(=O)c1ccccc1C(=O)O
outcome [6]: inactive

CCC(=O)Nc1ccc(Cl)c(Cl)c1
outcome [3]: inactive

CC(C)[C@H](C(=O)O[C@H](C#N)c1cccc(Oc2ccccc2)c1)c1ccc(Cl)cc1
outcome [7]: inactive
outcome [8]: inactive

O=[N+]([O-])c1cc(C(F)(F)F)c(Cl)c([N+](=O)[O-])c1Nc1ncc(C(F)(F)F)cc1Cl
outcome [4]: inactive
outcome [6]: inactive

COc1ccc(C(=CC(=O)N2CCOCC2)c2ccc(Cl)cc2)cc1OC
outcome [7]: inactive

CN(C)[C@@H]1C(=O)C(C(N)=O)=C(O)[C@@]2(O)C(=O)C3=C(O)c4c(O)cccc4[C@@](C)(O)[C@H]3[C@H](O)[C@@H]12
outcome [3]: inactive
AC50 [1]: 11.1 µM (active)
AC50 [9]: 17.8 µM (active)
AC50 [6]: 7.51 µM (active) and 13.4 µM (active) and 8.19 µM (active)

CCCOCC(=Nc1ccc(Cl)cc1C(F)(F)F)n1ccnc1
outcome [1]: inactive
